Test results taken from PubChem BioAssay (EPA / NIEHS).
Records with an inconclusive call do not appear. The source holds several records for some structures; these can differ, active in one and inactive in another. The source made the active and inactive calls. How the source made its calls, unless noted: active means hit-call score of the fitted dose curve at least 0.9, where 1 is the maximum; inconclusive means response in the unintended direction; inactive means score below 0.9.

Legend:
[1] = biological target: Estrogen receptor beta (Homo sapiens) (UniProt Q92731); assay: OT_ER_ERbERb_1440: Odyssey Thera (OT) 24-hour HEK293T Protein-Complementation Assay for Estrogen Receptor-beta/-beta Homodimer (AID 2283380);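 further: fluorescence gain from ER beta LBD homodimer complementation read by laser scanning cytometry; scored as signal increase over DMSO baseline for both agonists and antagonists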
Estrogen receptor beta (Homo sapiens), sequence (Q92731 whole entry, looked up, the tested form may be a part): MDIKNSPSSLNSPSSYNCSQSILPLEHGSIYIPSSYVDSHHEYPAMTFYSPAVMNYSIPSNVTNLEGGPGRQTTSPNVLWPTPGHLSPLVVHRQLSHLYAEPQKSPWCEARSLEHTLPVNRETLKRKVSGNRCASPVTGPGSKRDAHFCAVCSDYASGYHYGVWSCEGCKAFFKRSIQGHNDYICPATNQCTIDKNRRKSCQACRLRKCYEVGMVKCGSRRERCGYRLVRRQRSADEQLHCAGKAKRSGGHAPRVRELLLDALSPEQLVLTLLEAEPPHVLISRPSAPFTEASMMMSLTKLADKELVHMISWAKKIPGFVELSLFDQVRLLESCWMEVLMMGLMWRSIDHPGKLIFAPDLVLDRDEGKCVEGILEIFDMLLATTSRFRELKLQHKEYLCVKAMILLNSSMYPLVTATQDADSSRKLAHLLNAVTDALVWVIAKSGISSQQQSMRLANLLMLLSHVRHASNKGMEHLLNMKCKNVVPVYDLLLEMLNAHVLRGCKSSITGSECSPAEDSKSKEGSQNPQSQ
How it was run: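 HEK293T cells stably expressing human ER-beta LBD (aa 310-547) PCA homodimer pair, dosed 24 h; formaldehyde-fixed, Draq5-stained. Readout: increase in nuclear (agonist) or nuclear plus cytoplasmic (antagonist) fluorescence intensity versus DMSO, gain-of-signal fitting.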

[2] = biological target: Estrogen receptor (Homo sapiens) (UniProt P03372); assay: OT_ERa_GFPERaERE_0480: Odyssey Thera (OT) 8-hour HeLa Transcription Induction Assay for Estrogen Receptor (AID 2283381; active means hit-call score of the fitted dose curve at least 0.9, where 1 is the maximum; inactive means score below 0.9)
Estrogen receptor (Homo sapiens), sequence (P03372 whole entry, looked up): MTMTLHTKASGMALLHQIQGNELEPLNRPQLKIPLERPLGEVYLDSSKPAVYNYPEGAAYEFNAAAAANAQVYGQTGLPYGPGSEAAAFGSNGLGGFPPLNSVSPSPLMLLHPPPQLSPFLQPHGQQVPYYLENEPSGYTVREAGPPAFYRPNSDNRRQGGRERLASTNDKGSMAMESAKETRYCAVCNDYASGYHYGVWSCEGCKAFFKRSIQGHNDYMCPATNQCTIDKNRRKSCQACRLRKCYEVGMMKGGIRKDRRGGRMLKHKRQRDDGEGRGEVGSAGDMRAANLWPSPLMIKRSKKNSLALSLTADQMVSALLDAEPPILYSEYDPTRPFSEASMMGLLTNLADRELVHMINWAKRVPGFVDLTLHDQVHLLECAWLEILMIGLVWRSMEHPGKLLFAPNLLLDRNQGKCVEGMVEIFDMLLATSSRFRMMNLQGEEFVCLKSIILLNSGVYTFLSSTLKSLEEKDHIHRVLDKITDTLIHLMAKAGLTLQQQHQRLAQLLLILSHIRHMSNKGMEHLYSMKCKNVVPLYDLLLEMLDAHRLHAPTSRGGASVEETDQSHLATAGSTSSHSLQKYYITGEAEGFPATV
How it was run: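 GFP-ERE reporter, HeLa, 8 h exposure. Readout: fluorescence microscopy, high-content image analysis. Fit direction positive vs DMSO negative control.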

[3] = biological target: Estrogen receptor (Homo sapiens) (UniProt P03372); assay: OT_ERa_GFPERaERE_0120: Odyssey Thera (OT) 2-hour HeLa Transcription Induction Assay for Estrogen Receptor (AID 2283382)
How it was run: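 Fluorescence microscopy read-out: inducible fluorescent protein reporter in HeLa cells, imaged 2 h post-dose. Signal increase over DMSO negative control fitted as single primary endpoint via high content image analysis.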

[4] = biological target: Retinoic acid receptor RXR-alpha (Homo sapiens) (UniProt P19793); assay: OT_NURR1_NURR1RXRa_0480: Odyssey Thera (OT) 8-hour HEK293T Protein Complementation Assay for Nurr1/retinoid X receptor (RXR) (AID 2283385)
Retinoic acid receptor RXR-alpha (Homo sapiens), sequence (P19793 whole entry, looked up, the tested form may be a part): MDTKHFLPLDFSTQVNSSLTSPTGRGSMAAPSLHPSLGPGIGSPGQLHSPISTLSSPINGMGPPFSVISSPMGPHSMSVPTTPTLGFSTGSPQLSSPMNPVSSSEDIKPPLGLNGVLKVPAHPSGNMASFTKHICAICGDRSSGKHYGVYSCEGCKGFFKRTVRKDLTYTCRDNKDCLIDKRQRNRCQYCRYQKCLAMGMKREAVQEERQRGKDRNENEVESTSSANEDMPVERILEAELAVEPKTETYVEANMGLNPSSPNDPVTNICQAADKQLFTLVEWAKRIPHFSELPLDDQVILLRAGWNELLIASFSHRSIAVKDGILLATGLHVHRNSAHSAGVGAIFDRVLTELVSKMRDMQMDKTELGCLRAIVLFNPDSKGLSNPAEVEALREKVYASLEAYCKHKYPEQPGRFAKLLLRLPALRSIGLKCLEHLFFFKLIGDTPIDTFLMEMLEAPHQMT
How it was run: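 Read-out: fluorescence from protein-fragment complementation between Nurr1 and RXRα in human HEK293T cells, 8 h after dosing. DMSO served as negative control; increased signal counted as activity.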

[5] = biological target: Retinoic acid receptor RXR-alpha (Homo sapiens) (UniProt P19793); assay: OT_NURR1_NURR1RXRa_1440: Odyssey Thera (OT) 24-hour HEK293T Protein Complementation Assay for Nurr1/retinoid X receptor (RXR) (AID 2283386)
How it was run: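 Fluorescence PCA read-out; HEK293T; 24 h post-dose; bait/prey fused to reporter fragments; gain-of-signal fit vs DMSO negative control.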

[6] = biological target: Peroxisome proliferator-activated receptor gamma (Homo sapiens) (UniProt P37231); assay: OT_PPARg_PPARgSRC1_0480: Odyssey Thera (OT) 8-hour Protein-Complementation Assay for Peroxisome Proliferator-activated Receptor Gamma / SRC-1 Co-activator (AID 2283387);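 further: nuclear to cytoplasmic split Venus YFP fluorescence ratio reporting PPARg SRC-1 interaction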
Peroxisome proliferator-activated receptor gamma (Homo sapiens), sequence (P37231 whole entry, looked up, the tested form may be a part): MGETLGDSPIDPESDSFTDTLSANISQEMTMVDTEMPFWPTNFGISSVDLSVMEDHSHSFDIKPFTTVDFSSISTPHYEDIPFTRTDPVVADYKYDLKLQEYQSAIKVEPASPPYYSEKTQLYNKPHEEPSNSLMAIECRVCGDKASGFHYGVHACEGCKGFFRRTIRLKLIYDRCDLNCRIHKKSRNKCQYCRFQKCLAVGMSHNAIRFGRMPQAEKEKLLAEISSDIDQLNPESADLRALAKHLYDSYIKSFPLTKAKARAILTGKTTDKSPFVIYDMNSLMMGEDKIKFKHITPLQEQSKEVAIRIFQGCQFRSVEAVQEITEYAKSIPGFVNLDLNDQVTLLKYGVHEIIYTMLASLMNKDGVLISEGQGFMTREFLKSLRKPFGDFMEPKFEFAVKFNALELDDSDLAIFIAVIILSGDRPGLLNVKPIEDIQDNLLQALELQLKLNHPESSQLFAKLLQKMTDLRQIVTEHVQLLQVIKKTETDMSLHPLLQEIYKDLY
How it was run: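 Protein-fragment complementation in HEK293T: Venus YFP halves (residues 1-158, 159-239, mutated to IFP1/IFP2) fused to PPARg/SRC-1. 8 h exposure; N/C ratio at 488 nm; DMSO negative control.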

[7] = biological target: Peroxisome proliferator-activated receptor gamma (Homo sapiens) (UniProt P37231); assay: OT_PPARg_PPARgSRC1_1440: Odyssey Thera (OT) 24-hour Protein-Complementation Assay for Peroxisome Proliferator-activated Receptor Gamma/ SRC-1 Co-activator (AID 2283388);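 further: nuclear to cytoplasmic ratio of reconstituted Venus YFP fluorescence in fixed imaged cells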
How it was run: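 Readout: nuclear-to-cytoplasmic 488 nm fluorescence ratio, ≥350 cells per image, 8 images per well, after 24 h compound exposure of HEK293T expressing PPARg/SRC-1 split-YFP fusions. Activity fitted in positive direction against DMSO.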

[8] = read-out: Tumor necrosis factor receptor superfamily member 6 (Homo sapiens) (UniProt P25445); assay: LTEA_HepaRG_FAS: Life Technologies and Expression Analysis (LTEA) Assay for Fas cell surface death receptor (FAS) using HepaRG (AID 2283447; active means hit-call score of the fitted dose curve at least 0.9, where 1 is the maximum; inactive means score below 0.9); details: mRNA level, 48 h; actives raise or lower the signal
How it was run: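 Differentiated human HepaRG cells, pre-cultured 48 h, were exposed in duplicate for 48 h to 8-point half-log concentrations (top 100 uM, 0.5% DMSO) in serum-free induction medium; FAS mRNA measured by qRT-PCR, normalized to ACTB/GAPDH/POLR2A, bidirectional fit versus DMSO.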

[9] = biological target: Agonist Androgen Response Element (ARE), AR (gene 367) (UniProt P10275); assay: OT_AR_ARELUC_AG_1440: Odyssey Thera (OT) 24-hour CHO-K1 Luciferase Assay for Agonist Androgen Response Element (ARE) (AID 2283379)
Agonist Androgen Response Element (ARE), AR (gene 367), sequence (P10275 whole entry, looked up): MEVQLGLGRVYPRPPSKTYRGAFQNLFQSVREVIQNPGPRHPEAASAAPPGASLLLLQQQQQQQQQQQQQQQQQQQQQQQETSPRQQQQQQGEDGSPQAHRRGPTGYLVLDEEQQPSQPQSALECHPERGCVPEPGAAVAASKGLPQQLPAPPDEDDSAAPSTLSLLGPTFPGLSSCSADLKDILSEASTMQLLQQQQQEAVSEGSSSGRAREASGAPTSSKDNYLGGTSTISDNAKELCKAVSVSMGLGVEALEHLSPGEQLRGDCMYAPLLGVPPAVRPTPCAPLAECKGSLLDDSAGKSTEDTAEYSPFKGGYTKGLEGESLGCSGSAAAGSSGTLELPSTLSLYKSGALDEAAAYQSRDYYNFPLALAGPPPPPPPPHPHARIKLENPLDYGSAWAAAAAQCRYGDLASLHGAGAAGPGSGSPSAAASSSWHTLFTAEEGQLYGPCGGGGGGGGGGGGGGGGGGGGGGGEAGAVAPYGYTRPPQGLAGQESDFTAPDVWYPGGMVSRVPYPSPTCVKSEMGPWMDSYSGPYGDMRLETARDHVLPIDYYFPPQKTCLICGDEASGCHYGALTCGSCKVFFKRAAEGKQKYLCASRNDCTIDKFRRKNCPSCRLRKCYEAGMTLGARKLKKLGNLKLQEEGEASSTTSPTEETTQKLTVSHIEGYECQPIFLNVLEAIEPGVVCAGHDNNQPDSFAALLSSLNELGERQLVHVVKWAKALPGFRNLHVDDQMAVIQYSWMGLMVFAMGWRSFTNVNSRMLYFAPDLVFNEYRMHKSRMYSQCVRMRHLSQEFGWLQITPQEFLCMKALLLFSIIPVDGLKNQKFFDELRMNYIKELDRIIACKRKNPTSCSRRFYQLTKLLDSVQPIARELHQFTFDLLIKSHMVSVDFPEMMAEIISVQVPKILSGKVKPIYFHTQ
How it was run: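 Luminescence increase above DMSO, read after a 24 h compound treatment of CHO-K1 cells expressing an androgen response element luciferase reporter, gives the single primary endpoint; concentration-response fitting used the positive direction.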

[10] = biological target: Bile acid receptor (Homo sapiens) (UniProt Q96RI1); assay: OT_FXR_FXRSRC1_0480: Odyssey Thera (OT) 8-hour HEK293T Protein-Complementation Assay for Farnesoid X receptor/SRC-1 Co-activator (AID 2283383)
Bile acid receptor (Homo sapiens), sequence (Q96RI1 whole entry, looked up, the tested form may be a part): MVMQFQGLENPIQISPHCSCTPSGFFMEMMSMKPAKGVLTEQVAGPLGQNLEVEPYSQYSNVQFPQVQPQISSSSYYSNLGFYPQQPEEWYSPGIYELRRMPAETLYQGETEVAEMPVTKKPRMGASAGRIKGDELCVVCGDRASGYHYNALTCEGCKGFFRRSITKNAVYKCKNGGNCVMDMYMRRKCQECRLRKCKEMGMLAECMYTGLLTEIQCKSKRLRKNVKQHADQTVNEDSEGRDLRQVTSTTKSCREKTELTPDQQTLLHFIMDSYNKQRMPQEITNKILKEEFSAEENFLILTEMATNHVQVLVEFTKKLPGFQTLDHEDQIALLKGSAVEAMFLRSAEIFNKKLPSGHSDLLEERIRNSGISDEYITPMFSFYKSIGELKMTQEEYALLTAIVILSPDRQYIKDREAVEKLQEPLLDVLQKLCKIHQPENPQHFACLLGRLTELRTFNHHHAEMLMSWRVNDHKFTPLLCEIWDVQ
How it was run: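 Fluorescence intensity read-out, 8 h post-dose, HEK293T protein-fragment complementation; FXR bait and SRC-1 prey each linked to reporter fragments. Activity scored as signal increase over DMSO negative control.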

[11] = biological target: Bile acid receptor (Homo sapiens) (UniProt Q96RI1); assay: OT_FXR_FXRSRC1_1440: Odyssey Thera (OT) 24-hour HEK293T Protein-Complementation Assay for Farnesoid X receptor/SRC-1 Co-activator (AID 2283384)
How it was run: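 Fluorescence readout, 24 h post-dose, HEK293T; FXR and SRC-1 fused to complementary reporter fragments, association reconstitutes signal. Positive-direction fit vs DMSO baseline.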

[12] = CEETOX_H295R_OHPREG: CeeTox H295R High-throughput Steroidogenesis Assay for OH-Pregnenolone (OHPREG) (AID 2283434; active means hit-call score of the fitted dose curve at least 0.9, where 1 is the maximum; inactive means score below 0.9); details: actives raise or lower the signal
How it was run: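 Readout: HPLC-MS/MS of 17alpha-hydroxypregnenolone in medium after 48 h chemical exposure of H295R cells pretreated with forskolin. Values fitted bidirectionally relative to DMSO; chemicals reducing viability to 20–70% were retested after 10-fold dilution.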

[13] = CEETOX_H295R_OHPROG: CeeTox H295R High-throughput Steroidogenesis Assay for OH-Progesterone (OHPROG) (AID 2283435; active means hit-call score of the fitted dose curve at least 0.9, where 1 is the maximum; inactive means score below 0.9;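 on AC50: 17alpha-hydroxyprogesterone secreted into medium measured by HPLC-MS/MS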); details: actives raise or lower the signal
How it was run: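 HPLC-MS/MS quantification of 17alpha-hydroxyprogesterone secreted by H295R cells after 48 h chemical exposure, following 48 h 10 uM forskolin prestimulation. Gain or loss of signal fitted relative to DMSO. Viability checked by MTT in the same wells.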

[14] = CEETOX_H295R_ANDR: CeeTox H295R High-throughput Steroidogenesis Assay for Androstenedione (ANDR) (AID 2283436; active means hit-call score of the fitted dose curve at least 0.9, where 1 is the maximum; inactive means score below 0.9;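 further: human H295R adrenal cells exposed for 48 h with androstenedione measured in medium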); details: actives raise or lower the signal
How it was run: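 Steroidogenesis in H295R adrenal cells after 48 h dosing; androstenedione quantified by LC-MS/MS, with DMSO as negative control and baseline for bidirectional curve fitting.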

[15] = CEETOX_H295R_CORTIC: CeeTox H295R High-throughput Steroidogenesis Assay for Corticosterone (CORTIC) (AID 2283437; active means hit-call score of the fitted dose curve at least 0.9, where 1 is the maximum; inactive means score below 0.9;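 further: corticosterone secreted into medium quantified by mass spectrometry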); details: actives raise or lower the signal
How it was run: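 Steps: seed H295R, adhere overnight; 10 uM forskolin 48 h; replace with chemical (0.1% DMSO) 48 h; extract medium with MTBE; quantify corticosterone by HPLC-MS/MS; score bidirectionally vs DMSO.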

[16] = CEETOX_H295R_CORTISOL: CeeTox H295R High-throughput Steroidogenesis Assay for Cortisol (AID 2283438; active means hit-call score of the fitted dose curve at least 0.9, where 1 is the maximum; inactive means score below 0.9;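 further: cortisol secreted into medium quantified by LC-MS/MS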); details: actives raise or lower the signal
How it was run: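 Read-out: cortisol in culture medium by reverse-phase C18 HPLC with ESI-positive tandem MS, after MTBE liquid-liquid extraction. Cells: human adrenal H295R, forskolin-primed (10 uM, 48 h) before 48 h chemical exposure in 0.1% DMSO.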

[17] = CEETOX_H295R_DOC: CeeTox H295R High-throughput Steroidogenesis Assay for DOC (AID 2283439; active means hit-call score of the fitted dose curve at least 0.9, where 1 is the maximum; inactive means score below 0.9); details: actives raise or lower the signal
How it was run: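 Human adrenocortical H295R cells, passages up to 10, received 10 uM forskolin for 48 h before chemical addition. After another 48 h exposure in 0.1% DMSO, secreted DOC was measured by LC-MS/MS, with gain or loss fitted against DMSO controls.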

[18] = CEETOX_H295R_ESTRADIOL: CeeTox H295R High-throughput Steroidogenesis Assay for Estradiol (AID 2283440; active means hit-call score of the fitted dose curve at least 0.9, where 1 is the maximum; inactive means score below 0.9;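 further: estradiol secreted into medium quantified by LC-MS/MS after dansyl derivatisation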); details: actives raise or lower the signal
How it was run: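 H295R, 48 h forskolin (10 uM) prestim → 48 h compound, 0.1% DMSO final. Estradiol in medium: MTBE extraction, dansyl chloride derivatization, LC-MS/MS. Fit bidirectional vs DMSO baseline; MTT viability in same wells.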

[19] = CEETOX_H295R_PROG: CeeTox H295R High-throughput Steroidogenesis Assay for Progesterone (PROG) (AID 2283442; active means hit-call score of the fitted dose curve at least 0.9, where 1 is the maximum; inactive means score below 0.9); details: actives raise or lower the signal
How it was run: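 Progesterone read-out: HPLC-MS/MS on MTBE extracts of conditioned medium after 48 h chemical exposure of forskolin-primed (10 uM, 48 h) H295R cells. Gain or loss of signal was fitted relative to DMSO baseline.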

[20] = biological target: mouse Estrogen Receptor alpha (Era), Esr1 (gene 13982) (UniProt P19785); assay: NVS_NR_mERa: NovaScreen (NVS) Nuclear Receptor Binding Assay for mouse Estrogen Receptor alpha (Era) (AID 2283378);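 further: hit means loss of bound radioligand signal relative to DMSO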
mouse Estrogen Receptor alpha (Era), Esr1 (gene 13982), sequence (P19785 whole entry, looked up): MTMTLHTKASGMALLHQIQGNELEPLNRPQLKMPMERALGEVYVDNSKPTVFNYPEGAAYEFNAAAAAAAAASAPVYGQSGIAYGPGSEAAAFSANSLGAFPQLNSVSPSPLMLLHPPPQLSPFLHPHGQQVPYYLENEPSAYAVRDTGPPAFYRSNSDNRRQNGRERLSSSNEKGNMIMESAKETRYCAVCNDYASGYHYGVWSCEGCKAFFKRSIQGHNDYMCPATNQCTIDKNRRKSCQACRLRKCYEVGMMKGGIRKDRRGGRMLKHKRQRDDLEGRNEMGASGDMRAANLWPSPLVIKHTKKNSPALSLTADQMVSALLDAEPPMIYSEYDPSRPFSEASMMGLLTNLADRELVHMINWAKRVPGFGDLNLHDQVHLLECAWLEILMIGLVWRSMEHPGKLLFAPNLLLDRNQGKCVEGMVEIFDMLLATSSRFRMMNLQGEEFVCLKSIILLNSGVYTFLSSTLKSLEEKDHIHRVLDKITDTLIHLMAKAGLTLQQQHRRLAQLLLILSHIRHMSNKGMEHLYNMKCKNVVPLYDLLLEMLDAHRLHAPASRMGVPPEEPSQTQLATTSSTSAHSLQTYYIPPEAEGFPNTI
How it was run: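 Filter scintillation counts of bound radioligand, measured 18 h post-dose, gave the readout; decreased signal relative to DMSO controls indicated displacement from mouse Era. Primary screen ran in duplicate at 25 uM; active chemicals were retested across concentrations.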

Measured: AC50

Cc1ccc(S(=O)(=O)NC(=O)NN2CCCCCC2)cc1
inactive: [1] | [2] | [3] | [4] | [5] | [6] | [7] | [8]

CCCCCCCC/C=C\CCCCCCCC(=O)OC[C@@H](O)[C@H]1OC[C@H](O)[C@H]1O
inactive: [1] | [2] | [3] | [4] | [5] | [6] | [7] | [8]

COc1cc2c(c(OC)c1OC)-c1ccc(OC)c(=O)cc1[C@@H](NC(C)=O)CC2
inactive: [9] | [1] | [2] | [3] | [4] | [5] | [6] | [7] | [12] | [13] | [14] | [15] | [16] | [17] | [18] | [19]
active: [10] 0.0869 µM | [11] 0.03 µM | [4] 8.86 µM | [5] 10.6 µM | [8] 0.0799 µM

c1ccc2c(c1)-c1cccc3c1c-2cc1ccccc13
active: [3] 77.5 µM | [5] 11.2 µM | [12] 2 µM | [13] 3.71 µM | [17] 1.84 µM
inactive: [20] | [1] | [4] | [5] | [6] | [7] | [15] | [16] | [18] | [8]

CCCCC(CC)C(=O)OCCOCCOCCOC(=O)C(CC)CCCC (configuration not stated)
not listed: [2] | [10] | [11]
inactive: all other assays above

CCCCCCCCCCCCCCO
active: [5] 74.3 µM
inactive: [1] | [2] | [3] | [4] | [5] | [6] | [7] | [12] | [13] | [18] | [19] | [8]

CCCOc1ccc(S(=O)(=O)N2CCN(CC)CC2)cc1-c1nc2c(CC)n(Cc3ccccn3)nc2c(=O)[nH]1
not listed: [5] | [9] | [14] | [20]
inactive: all other assays above

CC(C)CC(C)O (configuration not stated)
inactive: [1] | [2] | [3] | [10] | [4] | [5] | [6] | [7] | [8]

CCCC(CCC)C(=O)O
active: [4] 90.4 µM
inactive: [20] | [3] | [4] | [5] | [6] | [7] | [8]

Cc1ncc([C@@H](CCCCCCc2ccc3c(n2)NCCC3)CC(=O)O)cn1
active: [6] 12.4 µM | [19] 12.5 µM
inactive: [1] | [2] | [3] | [11] | [4] | [5] | [6] | [7] | [12] | [8]

COS(C)(=O)=O
inactive: [20] | [4] | [5] | [6] | [7] | [8]

CCCCCCCCCCCCCCCCOS(=O)(=O)O
inactive: [9] | [1] | [3] | [10] | [4] | [5] | [6] | [7] | [8]
active: [20] 7.04 µM

Nc1ccn([C@@H]2O[C@H](CO)[C@@H](O)[C@@H]2O)c(=O)n1
active: [3] 62.2 µM
not listed: [1] | [2] | [9] | [14] | [18]
inactive: all other assays above

OC[C@H]1O[C@@H]2O[C@H]3[C@H](O)[C@@H](O)[C@@H](O[C@H]4[C@H](O)[C@@H](O)[C@@H](O[C@H]5[C@H](O)[C@@H](O)[C@@H](O[C@H]6[C@H](O)[C@@H](O)[C@@H](O[C@H]7[C@H](O)[C@@H](O)[C@@H](O[C@H]1[C@H](O)[C@H]2O)O[C@@H]7CO)O[C@@H]6CO)O[C@@H]5CO)O[C@@H]4CO)O[C@@H]3CO
inactive: [1] | [2] | [3] | [4] | [5] | [6] | [7] | [8]
active: [20] 10.3 µM
